These results are taken from PubChem BioAssay (NCI).

Structures are written as SMILES. The panel holds about 79,000 compounds, 15% with a hit somewhere; the sample as a whole holds those more often. Activity calls are given as the source filed them. Rule as the data show it: active = growth inhibition above about 70%; inactive = the rest.

The test can be described thus: NCI Yeast Anticancer Drug Screen. Data for the rad50 strain (AID 155).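 Also: 0% = growth of vehicle-only cultures of the same strain.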 The conditions noted are these: S. cerevisiae rad50 strain growth inhibition; at 50.0 µM; hits give high values. The procedure: Growth inhibition of yeast strains with defined genetic alterations is measured as a screen for potential anti-cancer activity. Selected strains with alterations in DNA damage repair or cell cycle control were exposed to compounds and growth inhibition was measured relative to vehicle treated controls. The strain used in this assay is rad50
Take `O=C(O)c1ccccc1-c1ccccc1C(=O)O`: the growth inhibition is -3.95% (inactive).
For the compound `Cc1ccc(S(=O)(=O)N/N=C2\CCC3CC2C3(C)C)cc1` (stereo not given), the growth inhibition is 1% (inactive).
Consider `Cn1c2ccccc2c2nn3cnnc3nc21`, for which the growth inhibition was 18.1% (inactive).
Regarding `C=C(CCCC(C)OC(=O)NC(C)c1cccc2ccccc12)[Si](C)(C)C` (stereo not given), the growth inhibition is -41.7% (inactive).
The value for `CSc1nc(NC2OC(CO)C(O)C(O)C2O)cc(=O)[nH]1` (stereo not given) was 3.5% (inactive).
Next, `N#C/C(=C\c1ccccn1)c1ccc(Cl)cc1`: 3.15% (inactive); `Nc1ccn[nH]1`: 5.1% (inactive).
The value for `CCCCNC(=S)N(CCCC)CCCC` was 21.8% (inactive); that for `CCOC(=O)c1c(C)c2c(n1Cc1ccccc1)CCCC2=O` was 15.5% (inactive).
Regarding `Cc1nn(C)c(=O)c2nn(-c3ccccc3)c(C)c12`, the growth inhibition is 19.6% (inactive).
Next, `COC(=O)C(C#N)(CCc1ccc([N+](=O)[O-])cc1)CCc1ccc([N+](=O)[O-])cc1`: 14.8% (inactive); `COC(=O)C1(C)C=CC(=O)C2(C)C1C(O)C1OC3CC(c4ccoc4)C(C)=C3C1(C)C2CC(=O)O` (stereo not given): 19.9% (inactive).
On to `CCOC1OC(C2COC(=S)O2)C(O)C1O` (stereo not given), for which the growth inhibition is 9.35% (inactive).
Next, `CCCCCCC[CH2][Sn]1([CH2]CCCCCCC)[O]C2C(CO)OC(n3ccc4c(N)ncnc43)C2[O]1` (stereo not given): -0.4% (inactive).
The value for `CCOC(=O)CCC(NC(=O)c1ccc(OCc2ccc3nc(OC)c(OC)nc3c2)cc1)C(=O)OCC` (stereo not given) was -14.2% (inactive); that for `O=c1cc(C=Nc2cccc(Br)c2)[nH]c(=S)[nH]1` was -4.4% (inactive).
The value for `NC(Cc1ccccc1)=NCC(=O)O` was -40.5% (inactive); that for `CC(=O)[CH-]C(=O)c1ccccc1.CC(=O)[CH-]C(=O)c1ccccc1.CC(C)CCCC(C)[C@H]1CCC2[C@@H]3CC=C4C[C@@H]([O-])CC[C@]4(C)C3CC[C@@]21C.CC[O-].[Ti+4]` (stereo not given in full) was 11.2% (inactive).
`CC1(C)C2C/C(=N/O)C(=O)C1C2` (stereo not given): the growth inhibition was -4.5% (inactive).
The value for `C=CCNC(=S)Nc1cccc(O)c1` was -8.05% (inactive); that for `O=C(CSc1cc(Cl)c(Cl)cc1Cl)Nc1cccc(Cl)c1` was -7.9% (inactive); that for `COc1ccc(N=Cc2c(O)c(O)c(C(C)C)c3cc(C)c(-c4c(C)cc5c(C(C)C)c(O)c(O)c(C=Nc6ccc(OC)cc6)c5c4O)c(O)c23)cc1` was 2.2% (inactive).
The value for `CN(C)C(=O)CCCC(=O)c1cccc([N+](=O)[O-])c1` was 9.55% (inactive); that for `N#CCCNc1ccc2c(c1)Cc1ccccc1-2` was 1.65% (inactive).
The value for `Cc1cc(=O)cc(-c2ccccc2)[nH]1` was -32.5% (inactive); that for `Cc1ccccc1C(C#N)/C(=N/NC(N)=S)C(=O)Nc1c(C)cccc1C` (stereo not given) was -36.5% (inactive).
Regarding `C[N+](C)(Cc1ccccc1)c1ccccc1`, the growth inhibition is -3.7% (inactive).
Next, `CC1=C(C(=O)OC2CC3CCC2(C)C3(C)C)C2Nc3ccccc3N(C)C2O1` (stereo not given): -4.75% (inactive); `CCCCC1CCC2CCCCC2C1` (stereo not given): 3.4% (inactive); `O=C(Nc1ccccc1)C1(Cl)CCCCC1`: 11.7% (inactive).
Next, `COc1ccc(C(=O)N/N=C/c2cccc(OC)c2OC)cc1`: -6.3% (inactive); `CCCCCCCCOCC1S(=O)(=O)OCCOS1(=O)=O`: -48.2% (inactive); `COC1(NS(=O)(=O)c2ccc(C)cc2)CC1`: -43.8% (inactive).
The value for `CCOC(=S)SC(=S)SC(=S)OCC` was 1.15% (inactive).
Regarding `O=C(/C=C/c1ccccc1O)c1ccccc1`, the growth inhibition was -22.8% (inactive).
The value for `O=C(O)CN1CCCCC1` was -5.65% (inactive).
Next, `NS(=O)(=O)c1ccc(NC2(C(=O)O)CCCC2)cc1`: -18.4% (inactive); `CCOC(=O)Nc1cc(Cl)c2nnn(C(=O)OCC)c2n1`: 95.8% (active).
Next, `NC(N)=NS(=O)(=O)c1ccc(NC(=O)c2cccc3c(N)c4ccccc4nc23)cc1`: 5.35% (inactive).
On to `CN(C)CCCNCc1c[nH]c(=O)[nH]c1=O`, for which the growth inhibition was -4.75% (inactive).
